According to PubChem BioAssay (Tox21):
“And” between values parts separate entries of the source, which are not always exact repeats. Equal entries are not always repeated. Results filed as inconclusive are left out. Some compounds were tested as several samples or in several runs, with calls that do not always agree. The source made the active and inactive calls. Calls follow the shape of the dose curve; as a rule, active = well fitted inhibition curve with a large enough effect in the repeat runs; inconclusive = weak or mixed curves; inactive = no such curve, though single readings can be large or run the other way.

The molecules below were run against Cytochrome P450 2C19 (Homo sapiens) (UniProt P33261) (assay: Cytochrome P450 Family 2 Subfamily C Member 19 (CYP2C19) small molecule antagonists: luciferase reporter qHTS assay (AID 1671197; also: nearly all actives have a fitted effect of over 65% in size)). Conditions: P450-Glo CYP2C19 enzyme, luciferin luminescence, 1 h; series mostly up to 115 µM.
Summary of the method: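 Luminescent readout of CYP2C19 activity: luciferin product detected 20 min after adding detection reagent. Before that, compound and enzyme-substrate mix preincubated 10 min at room temperature; NADPH-regenerating system started a 1 h, 37C reaction. Ketoconazole as positive control.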
Potency is read from the fitted curve at half-maximal effect.

Sequence of Cytochrome P450 2C19 (Homo sapiens) (P33261 whole entry, looked up): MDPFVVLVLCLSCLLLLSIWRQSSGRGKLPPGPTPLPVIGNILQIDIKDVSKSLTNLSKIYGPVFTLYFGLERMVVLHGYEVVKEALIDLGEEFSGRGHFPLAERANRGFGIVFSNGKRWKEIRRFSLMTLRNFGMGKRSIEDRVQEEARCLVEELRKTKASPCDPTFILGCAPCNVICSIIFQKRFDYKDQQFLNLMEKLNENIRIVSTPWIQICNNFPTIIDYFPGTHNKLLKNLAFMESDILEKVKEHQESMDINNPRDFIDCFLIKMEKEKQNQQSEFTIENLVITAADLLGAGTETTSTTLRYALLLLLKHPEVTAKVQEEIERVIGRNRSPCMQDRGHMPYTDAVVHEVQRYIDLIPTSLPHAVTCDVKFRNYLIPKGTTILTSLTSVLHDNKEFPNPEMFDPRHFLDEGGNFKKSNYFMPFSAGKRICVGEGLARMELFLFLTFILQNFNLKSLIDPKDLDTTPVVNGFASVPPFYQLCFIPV

Question: Which Potency does the source give for `Nc1cc(-c2ccncc2)c[nH]c1=O` here?
Answer: The Potency was 8.94 µM (active) and 3.89 µM (active).

Question: Which Potency does the source give for `Oc1ccc(OCc2ccccc2)cc1` here?
Answer: The Potency was 34.8 µM (active) and 8.71 µM (active).

Question: How did the Potency turn out when `CCOC(=O)C1OC1c1ccccc1` (configuration not stated) was run?
Answer: Its Potency is 36.3 µM (active).

Question: For `O=C(O)c1ccc([N+](=O)[O-])cc1`, which Potency is on record?
Answer: Its Potency is “inactive”.

Question: Which Potency does the source give for `Cc1cc(=O)[nH]c(C(C)C)n1` here?
Answer: Its Potency is “inactive”.

Question: For `NC(=O)/N=N/C(N)=O`, which Potency is on record?
Answer: The Potency was 3.18 µM (active) and 5.64 µM (active).

Question: With `CCCCCCCCCCCCOCC1CO1` (configuration not stated) as the molecule, how does the Potency read?
Answer: Its Potency is 60.4 µM (active).

Question: `O=S(=O)(O)CCS` was tested. Which Potency did it give?
Answer: The Potency was “inactive”.

Question: For `O=C(O)c1cc(-c2ccccc2)nc2ccccc12`, which Potency is on record?
Answer: Its Potency is 50.9 µM (active) and inactive.

Question: How did the Potency turn out when `OC1CCCC1` was run?
Answer: Its Potency is “inactive”.

Question: `COC(=O)c1ccccc1O` was tested. Which Potency did it give?
Answer: The Potency was 35.7 µM (active) and inactive.

Question: For `Cc1ccc(N)c(S(=O)(=O)O)c1`, which Potency is on record?
Answer: The Potency was 71.9 µM (active) and inactive.

Question: With `CCCCOCCOCCOC(=O)CCCCC(=O)OCCOCCOCCCC` as the molecule, how does the Potency read?
Answer: The Potency was 22.5 µM (active) and 22.4 µM (active).

Question: Which Potency does the source give for `CCCCC(CC)COC(C)=O` (configuration not stated) here?
Answer: Its Potency is “inactive”.

Question: `CC1=C(/C=C/C(C)=C/C=C/C(C)=C/CO)C(C)(C)CCC1` was tested. Which Potency did it give?
Answer: The Potency was 50.9 µM (active) and 37.5 µM (active).

Question: How did the Potency turn out when `Cc1cc(Cc2ccc(N)c(C)c2)ccc1N` was run?
Answer: Its Potency is 3.56 µM (active) and 5.03 µM (active).

Question: With `NCCc1ccc(O)c(O)c1` as the molecule, how does the Potency read?
Answer: Its Potency is 71.2 µM (active) and inactive.

Question: With `C=C(C#N)C(=O)OCC` as the molecule, how does the Potency read?
Answer: Its Potency is “inactive and 56.4 µM (active)”.

Question: With `O=[N+]([O-])C(CO)(CO)CO` as the molecule, how does the Potency read?
Answer: The Potency was 69.9 µM (active) and inactive.

Question: `CCOC(=O)/C=C\C(=O)OCC` was tested. Which Potency did it give?
Answer: The Potency was 72.3 µM (active) and inactive.

Question: Which Potency does the source give for `CC(C)(N=C=O)c1cccc(C(C)(C)N=C=O)c1` here?
Answer: Its Potency is 79.1 µM (active) and inactive.

Question: With `CC[Si](OC(C)=O)(OC(C)=O)OC(C)=O` as the molecule, how does the Potency read?
Answer: The Potency was 50.2 µM (active) and inactive.

Question: Which Potency does the source give for `C=C(C)C(=O)OCCCCCCCCCCCC` here?
Answer: The Potency was “inactive”.

Question: How did the Potency turn out when `C=C(C)C(=O)OCCC[Si](OC)(OC)OC` was run?
Answer: Its Potency is 22.2 µM (active).

Question: With `COCC(C)O` (configuration not stated) as the molecule, how does the Potency read?
Answer: Its Potency is “inactive”.

Question: Which Potency does the source give for `O=C1CCCCC1` here?
Answer: The Potency was 74.6 µM (active) and inactive.

Question: For `CCCCCCCCCCCCN`, which Potency is on record?
Answer: Its Potency is 4.02 µM (active) and 633 nM (active) and 2.56 µM (active).

Question: With `CC1CC(OC(=O)c2ccccc2O)CC(C)(C)C1` (configuration not stated) as the molecule, how does the Potency read?
Answer: Its Potency is “inactive”.

Question: `O=Nc1ccc(O)cc1` was tested. Which Potency did it give?
Answer: The Potency was 17.4 µM (active).

Question: `CC1(C)O[C@@H]2C[C@H]3[C@@H]4C[C@H](F)C5=CC(=O)CC[C@]5(C)[C@H]4[C@@H](O)C[C@]3(C)[C@]2(C(=O)CO)O1` was tested. Which Potency did it give?
Answer: The Potency was “inactive”.

Question: Which Potency does the source give for `C[C@@H]1O[C@@H](OC[C@H]2O[C@@H](Oc3c(-c4ccc(O)c(O)c4)oc4cc(O)cc(O)c4c3=O)[C@H](O)[C@@H](O)[C@@H]2O)[C@H](O)[C@H](O)[C@H]1O` here?
Answer: Its Potency is “inactive”.

Question: `Clc1ccc(Cl)c(Cl)c1Cl` was tested. Which Potency did it give?
Answer: The Potency was 49.7 µM (active).

Question: With `CC(C)Cc1ccccc1` as the molecule, how does the Potency read?
Answer: Its Potency is “inactive”.

Question: `OCC#CCO` was tested. Which Potency did it give?
Answer: The Potency was 57.2 µM (active) and inactive.

Question: How did the Potency turn out when `C=C(C)C(=O)OCC(CC)(COC(=O)C(=C)C)COC(=O)C(=C)C` was run?
Answer: Its Potency is 3.62 µM (active) and 3.49 µM (active).

Question: How did the Potency turn out when `O=C(c1cc(O)c(O)c(O)c1)c1ccc(O)c(O)c1O` was run?
Answer: Its Potency is 15.9 µM (active) and 31.7 µM (active).

Question: `C=C(C)C(=O)OCCCCCC` was tested. Which Potency did it give?
Answer: Its Potency is “inactive”.
